Outcome and AC50 data for 8 compounds are collected here from PubChem BioAssay (EPA / NIEHS).

For one assay, the target named is THRA (gene 7067) (UniProt P10827). Put plainly: TOX21_TRA_COA_Agonist_Followup_ratio: Tox21 Thyroid Hormone Receptor alpha Agonism through Coactivator Recruitment Follow-Up Assay, Ratio (AID 2283948; active means hit-call score of the fitted dose curve at least 0.9, where 1 is the maximum; inactive means score below 0.9). The procedure, abridged:
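GST-TRa LBD 2.5 nM + 0.10% BSA + cpd; add fluorescein-SRC-2 200 nM, Tb-anti-GST 2 nM. TR-FRET ex 340, em 520/495 ratio. Norm: DMSO 0%, T3 100%; gain-of-signal fit.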

Assay [1] addresses THRB (gene 7068) (UniProt P10828). The experiment in a line: TOX21_TRB_BLA_Agonist_Followup_ratio: Tox21 Thyroid Hormone Receptor beta Agonism Beta-lactamase (BLA) Follow-Up Assay, Ratio (AID 2283954). In short, it runs like this:
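Human TRβ LBD–GAL4 DBD fusion in GeneBLAzer UAS-bla HEK293T cells; 11 concentrations in triplicate, 18 h at 37°C/5% CO2, T3 as agonist control. CCF4-AM substrate 2 h at room temperature; 460:530 nm ratio fitted for gain of signal versus DMSO.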

Assay [2] has the same target. The experiment in a line: TOX21_TRB_COA_Agonist_Followup_ratio: Tox21 Thyroid Hormone Receptor beta Agonism through Coactivator Recruitment Follow-Up Assay, Ratio (AID 2283963; active means hit-call score of the fitted dose curve at least 0.9, where 1 is the maximum; inactive means score below 0.9). The procedure, abridged:
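Cell-free TR-FRET coactivator recruitment: GST-tagged TRβ LBD (5.0 nM) with 0.10% BSA incubated with compound, then fluorescein-SRC-2 peptide (200 nM) and Tb-anti-GST antibody (2 nM) added. 520:495 nm ratio normalized to DMSO (0%) and T3 (100%).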

The target of assay [3] is Retinoic acid receptor RXR-alpha (Homo sapiens) (UniProt P19793). The experiment in a line: TOX21_TR_RXR_BLA_Agonist_Followup_ratio: Tox21 Thyroid Hormone Receptor beta Retinoid X Receptor alpha (RXRa) Agonism Beta-lactamase (BLA) Follow-Up Assay, Ratio (AID 2283968). In short, it runs like this: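 HEK293T RXRa-bla, qHTS; cpd 11-pt conc. in triplicate, 16 h 37C/5% CO2; CCF4-AM 2 h RT; ratio 460:530 nm; agonist direction vs DMSO; 9-cis retinoic acid as positive control.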

The nature of assay [4]: TOX21_TR_RXR_BLA_Agonist_Followup_viability: Viability Assessment in the Tox21 Thyroid Hormone Receptor beta Retinoid X Receptor alpha (RXRa) Agonism Beta-lactamase (BLA) Follow-Up Assay (AID 2283970). The procedure, abridged:
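Cells: HEK293T RXRa-UAS-bla, 2,500/well; medium phenol red-free DMEM + 2% charcoal-stripped FBS; 16h, 37C/5% CO2; qHTS concentration series. Read: CellTiter-Glo luminescence (ATP); bidirectional fit, DMSO = baseline.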

Assay [5] deals with PGR (gene 5241) (UniProt P06401). The experiment in a line: TOX21_PR_BLA_Followup_Antagonist_ratio: Tox21 HEK293 Progesterone Receptor (PR) Antagonism Beta-lactamase Follow-Up Assay, Ratio (AID 2283934). In short, it runs like this: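 HEK293T PR-UAS-bla, 2% CS-FBS; 6 hr plating, then cpd + R5020 (1 nM final), 16 hr 37C/5% CO2. B/G FRET substrate 2 h RT. Ratio ch2/ch1 vs DMSO; CellTiter-Glo viability multiplexed, autofluorescence checked.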

Assay [6] can be described thus: TOX21_PR_BLA_Followup_Agonist_viability: Viability Assessment in the Tox21 HEK293 Progesterone Receptor (PR) Agonism Beta-lactamase Follow-Up Assay (AID 2283935).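 Further: cells exposed to compound for 16 hr at 37 °C; signal loss means lower viability so actives are cytotoxic.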 The procedure, abridged:
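HEK293T PR-UAS-bla, 3,000 cells/well, 2% CS-FBS; 6 hr pre-incubation; cpd in DMSO, 16 hr 37C; LiveBLAzer 2 hr RT, then CellTiter-Glo 30 min RT, luminescence. Decrease = lost viability.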

Assay [7] in a line: TOX21_PR_BLA_Followup_Antagonist_viability: Viability Assessment in the Tox21 HEK293 Progesterone Receptor (PR) Antagonism Beta-lactamase Follow-Up Assay (AID 2283936).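 Further: hits lower the luminescence signal meaning cytotoxicity.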 The procedure, abridged:
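PR-UAS-bla HEK293T cells (3,000/well, 2% charcoal-stripped FBS) given compound plus R5020 agonist, 16 h at 37C. CellTiter-Glo added after bla read, 30 min at room temperature; luminescence loss indicates cytotoxicity.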

Assay [8] addresses PGR (gene 5241) (UniProt P06401). Put plainly: TOX21_PR_LUC_Followup_Antagonist: Tox21 HEK293 Progesterone Receptor (PR) Antagonism Luciferase Follow-Up Assay (AID 2283938).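 Further: curve fitted upward as signal gain over DMSO baseline despite antagonist label.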 The procedure, abridged:
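Luminescence from ONE-Glo reagent, measured after 30 min at room temperature, served as readout. Cells (HEK293 carrying PR-A-luc) had been treated 16 h at 37C with DMSO-dissolved compounds. Activity was fitted against DMSO controls.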

Assay [9] is described as follows: TOX21_PR_LUC_Followup_Antagonist_viability: Viability Assessment in the Tox21 HEK293 Progesterone Receptor (PR) Antagonism Luciferase Follow-Up Assay (AID 2283940). The procedure, abridged: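 Multiplexed viability counter-screen: after 5 days in charcoal-stripped-FBS medium, HEK293-PR-A-luc cells are plated, pinned with DMSO-dissolved compounds for 16 h at 37C, and ATP content is quantified luminescently via CellTiter-Glo.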

Assay [10] can be described thus: TOX21_PR_LUC_Followup_Agonist_viability: Viability Assessment in the Tox21 HEK293 Progesterone Receptor (PR) Agonism Luciferase Follow-Up Assay (AID 2283941).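 Further: loss of signal means cytotoxicity so actives lower viability.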 In short, it runs like this:
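Cells were kept 5 days in charcoal-stripped serum medium before plating HEK293-PR-A-luc at 3,000 cells/well. After 5 h they received DMSO-dissolved compound and incubated 16 h at 37C. Viability was taken from CellTiter-Glo ATP luminescence.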

Assay [11] deals with Thyroid hormone receptor alpha (Rattus norvegicus) + Thyroid hormone receptor beta (Rattus norvegicus) (UniProt P18113+P63059). The experiment in a line: TOX21_TR_LUC_GH3_Agonist_Followup: Tox21 GH3 Thyroid Hormone Receptor Agonism Luciferase Follow-Up Assay (AID 2283939). The procedure, abridged:
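Rat GH3 cells (1,500/well) in serum-free assay medium, treated with 15-point series, 92 uM to 5 nM final, for 24 h at 37C. Luciferase via ONE-Glo luminescence; gain of signal fitted against DMSO, T3 positive control.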

A short description of assay [12]: CEETOX_H295R_CORTISOL_noMTC: CeeTox H295R High-throughput Steroidogenesis Assay for Cortisol, maximum tolerated concentration (MTC) filtered results only (AID 2283916; active means hit-call score of the fitted dose curve at least 0.9, where 1 is the maximum; inactive means score below 0.9). As to conditions: actives raise or lower the signal. The procedure, abridged:
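Cortisol secretion measured by LC-MS/MS after 48 h chemical treatment (final 0.1% DMSO) of forskolin-primed (10 uM, 48 h) H295R cells; gain or loss fitted relative to DMSO, without maximum-tolerated-concentration filtering.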

The nature of assay [13]: CEETOX_H295R_CORTIC_noMTC: CeeTox H295R High-throughput Steroidogenesis Assay for Corticosterone (CORTIC), maximum tolerated concentration (MTC) filtered results only (AID 2283917; active means hit-call score of the fitted dose curve at least 0.9, where 1 is the maximum; inactive means score below 0.9). As to conditions: actives raise or lower the signal. In short, it runs like this:
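Following OECD 456 with minor changes, H295R cultures received 10 uM forskolin for 48 h, then test chemical at 0.1% DMSO for 48 h. Media steroids were extracted and measured by LC-MS/MS.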

Assay [14] is described as follows: CEETOX_H295R_DOC_noMTC: CeeTox H295R High-throughput Steroidogenesis Assay for DOC, maximum tolerated concentration (MTC) filtered results only (AID 2283918; active means hit-call score of the fitted dose curve at least 0.9, where 1 is the maximum; inactive means score below 0.9). As to conditions: actives raise or lower the signal. The procedure, abridged: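 11-Deoxycorticosterone secreted by human adrenal H295R cells quantified by HPLC-MS/MS after 48 h chemical exposure (0.1% DMSO), following 48 h 10 uM forskolin prestimulation. Concentrations not filtered by MTT-derived MTC; bidirectional fitting.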

A short description of assay [15]: CEETOX_H295R_PROG_noMTC: CeeTox H295R High-throughput Steroidogenesis Assay for Progesterone (PROG), maximum tolerated concentration (MTC) filtered results only (AID 2283920; active means hit-call score of the fitted dose curve at least 0.9, where 1 is the maximum; inactive means score below 0.9). As to conditions: actives raise or lower the signal. In short, it runs like this: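 H295R cells; forskolin 10 uM x 48 h prestim; test cpd 48 h, 0.1% DMSO final; media progesterone via LC-MS/MS; bidirectional fit vs DMSO; no MTT-based MTC filter applied.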

The target in assay [16] is PGR (gene 5241) (UniProt P06401). Put plainly: TOX21_PR_BLA_Followup_Agonist_ratio: Tox21 HEK293 Progesterone Receptor (PR) Agonism Beta-lactamase Follow-Up Assay, Ratio (AID 2283933). In short, it runs like this:
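HEK293T PR-UAS-bla, 2% CS-FBS; 6 hr preincubation, cpd/DMSO pinned, 16 hr 37C/5% CO2; LiveBLAzer B/G 2 hr RT; FRET ch2/ch1 ratio, agonist direction vs DMSO. Viability by CellTiter-Glo in same wells.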

The target is the same in assay [17]. The experiment in a line: TOX21_PR_LUC_Followup_Agonist: Tox21 HEK293 Progesterone Receptor (PR) Agonism Luciferase Follow-Up Assay (AID 2283937; active means hit-call score of the fitted dose curve at least 0.9, where 1 is the maximum; inactive means score below 0.9). The procedure, abridged: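 Cells: HEK293-PR-A-luc, 3,000/well, 10% charcoal-stripped FBS assay medium. Compound added after 5 h; 16 h, 37C, 0% CO2. ONE-Glo luciferase, luminescence. Positive fit vs DMSO.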

Structures are written as SMILES. Inconclusive results are not listed. Calls of active or inactive are those of the source. How the source made its calls, unless noted: active means hit-call score of the fitted dose curve at least 0.9, where 1 is the maximum; inconclusive means response in the unintended direction; inactive means score below 0.9.

Sequence of THRB (gene 7068) (P10828 whole entry, looked up, the tested form may be a part): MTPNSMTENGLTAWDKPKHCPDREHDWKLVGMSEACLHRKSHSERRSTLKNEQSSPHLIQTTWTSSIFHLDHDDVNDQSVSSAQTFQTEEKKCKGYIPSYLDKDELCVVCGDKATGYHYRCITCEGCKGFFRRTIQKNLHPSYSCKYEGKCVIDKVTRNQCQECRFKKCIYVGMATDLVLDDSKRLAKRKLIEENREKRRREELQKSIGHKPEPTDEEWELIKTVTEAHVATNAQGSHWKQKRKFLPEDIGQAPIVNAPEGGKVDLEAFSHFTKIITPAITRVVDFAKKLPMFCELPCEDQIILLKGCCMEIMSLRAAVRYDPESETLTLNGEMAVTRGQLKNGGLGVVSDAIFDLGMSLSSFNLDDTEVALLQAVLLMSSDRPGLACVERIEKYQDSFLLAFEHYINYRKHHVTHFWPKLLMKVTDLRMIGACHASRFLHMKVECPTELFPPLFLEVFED
Sequence of PGR (gene 5241) (P06401 whole entry, looked up): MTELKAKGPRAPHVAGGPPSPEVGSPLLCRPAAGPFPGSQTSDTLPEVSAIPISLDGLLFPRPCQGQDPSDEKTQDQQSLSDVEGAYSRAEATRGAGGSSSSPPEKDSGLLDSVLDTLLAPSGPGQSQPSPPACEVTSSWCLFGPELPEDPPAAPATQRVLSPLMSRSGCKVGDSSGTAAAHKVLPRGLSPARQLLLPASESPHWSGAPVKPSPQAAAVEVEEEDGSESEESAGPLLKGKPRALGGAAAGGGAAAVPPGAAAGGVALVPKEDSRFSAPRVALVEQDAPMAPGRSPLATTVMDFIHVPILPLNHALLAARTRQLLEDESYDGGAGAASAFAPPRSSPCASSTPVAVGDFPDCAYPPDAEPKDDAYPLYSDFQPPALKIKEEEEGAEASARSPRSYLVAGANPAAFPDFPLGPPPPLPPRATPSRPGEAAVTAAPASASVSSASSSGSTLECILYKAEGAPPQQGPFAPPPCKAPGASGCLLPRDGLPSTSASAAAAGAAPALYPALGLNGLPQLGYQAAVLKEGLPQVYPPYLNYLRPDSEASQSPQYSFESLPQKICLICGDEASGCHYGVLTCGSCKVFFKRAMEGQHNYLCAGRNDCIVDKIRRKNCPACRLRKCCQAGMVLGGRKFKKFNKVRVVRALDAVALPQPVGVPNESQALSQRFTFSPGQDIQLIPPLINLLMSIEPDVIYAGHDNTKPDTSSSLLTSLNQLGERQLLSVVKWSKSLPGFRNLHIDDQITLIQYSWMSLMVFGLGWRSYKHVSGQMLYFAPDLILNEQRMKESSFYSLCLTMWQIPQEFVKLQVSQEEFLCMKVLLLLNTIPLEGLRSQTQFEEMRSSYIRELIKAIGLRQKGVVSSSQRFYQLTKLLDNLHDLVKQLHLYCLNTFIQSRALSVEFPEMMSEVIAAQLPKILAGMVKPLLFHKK
Sequence of THRA (gene 7067) (P10827 whole entry, looked up, the tested form may be a part): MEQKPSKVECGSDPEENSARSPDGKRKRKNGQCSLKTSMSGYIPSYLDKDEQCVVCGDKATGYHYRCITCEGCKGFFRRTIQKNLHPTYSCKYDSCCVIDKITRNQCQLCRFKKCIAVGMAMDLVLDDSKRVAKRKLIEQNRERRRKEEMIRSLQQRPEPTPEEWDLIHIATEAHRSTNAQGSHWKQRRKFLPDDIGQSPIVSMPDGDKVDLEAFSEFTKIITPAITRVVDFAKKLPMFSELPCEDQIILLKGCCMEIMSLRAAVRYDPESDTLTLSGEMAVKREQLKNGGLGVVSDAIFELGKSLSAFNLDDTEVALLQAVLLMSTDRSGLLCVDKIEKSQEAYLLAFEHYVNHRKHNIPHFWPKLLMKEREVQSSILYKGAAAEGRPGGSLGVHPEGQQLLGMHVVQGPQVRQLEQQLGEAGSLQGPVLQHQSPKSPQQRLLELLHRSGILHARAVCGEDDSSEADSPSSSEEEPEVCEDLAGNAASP
Sequence of Retinoic acid receptor RXR-alpha (Homo sapiens) (P19793 whole entry, looked up): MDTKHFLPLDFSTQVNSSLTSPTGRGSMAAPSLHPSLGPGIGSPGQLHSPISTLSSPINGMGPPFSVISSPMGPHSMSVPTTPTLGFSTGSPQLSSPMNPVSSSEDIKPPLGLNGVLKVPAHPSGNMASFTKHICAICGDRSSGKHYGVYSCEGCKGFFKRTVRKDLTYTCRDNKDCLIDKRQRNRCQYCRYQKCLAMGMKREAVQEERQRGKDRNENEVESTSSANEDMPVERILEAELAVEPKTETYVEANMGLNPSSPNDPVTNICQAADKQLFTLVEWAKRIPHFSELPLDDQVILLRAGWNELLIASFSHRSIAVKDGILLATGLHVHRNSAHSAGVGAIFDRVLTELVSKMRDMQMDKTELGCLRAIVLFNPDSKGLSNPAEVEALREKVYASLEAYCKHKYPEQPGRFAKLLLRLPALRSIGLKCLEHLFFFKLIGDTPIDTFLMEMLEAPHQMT
Sequence of Thyroid hormone receptor alpha (Rattus norvegicus) + Thyroid hormone receptor beta (Rattus norvegicus) (P63059 whole entry, looked up): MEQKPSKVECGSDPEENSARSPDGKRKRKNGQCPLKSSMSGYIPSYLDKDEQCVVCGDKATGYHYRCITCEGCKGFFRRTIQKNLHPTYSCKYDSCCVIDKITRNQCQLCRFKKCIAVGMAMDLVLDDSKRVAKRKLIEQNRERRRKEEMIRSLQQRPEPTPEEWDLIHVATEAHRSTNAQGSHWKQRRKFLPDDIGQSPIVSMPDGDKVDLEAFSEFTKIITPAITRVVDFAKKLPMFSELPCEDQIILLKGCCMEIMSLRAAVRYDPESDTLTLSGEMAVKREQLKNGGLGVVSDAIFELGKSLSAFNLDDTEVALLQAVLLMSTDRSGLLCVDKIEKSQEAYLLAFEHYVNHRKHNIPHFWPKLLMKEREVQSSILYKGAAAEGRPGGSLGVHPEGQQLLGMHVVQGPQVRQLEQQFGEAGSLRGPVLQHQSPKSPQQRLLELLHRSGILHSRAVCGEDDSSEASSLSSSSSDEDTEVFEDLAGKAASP
Sequence of Thyroid hormone receptor alpha (Rattus norvegicus) + Thyroid hormone receptor beta (Rattus norvegicus) (P18113 whole entry, looked up): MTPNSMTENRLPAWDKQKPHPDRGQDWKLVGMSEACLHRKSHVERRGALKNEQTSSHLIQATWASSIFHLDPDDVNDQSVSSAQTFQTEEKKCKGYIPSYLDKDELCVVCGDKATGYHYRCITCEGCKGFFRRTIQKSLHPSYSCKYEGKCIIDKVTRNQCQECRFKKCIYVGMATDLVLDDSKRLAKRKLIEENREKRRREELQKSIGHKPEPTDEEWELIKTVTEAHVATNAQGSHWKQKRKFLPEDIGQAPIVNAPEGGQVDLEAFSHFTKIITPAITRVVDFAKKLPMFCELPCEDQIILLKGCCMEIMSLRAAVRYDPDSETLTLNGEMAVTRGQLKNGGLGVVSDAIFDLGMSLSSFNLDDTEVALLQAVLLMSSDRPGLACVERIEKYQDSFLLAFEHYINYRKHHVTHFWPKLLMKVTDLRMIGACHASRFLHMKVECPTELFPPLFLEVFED

Take `Nc1ccc(S(N)(=O)=O)cc1`: the result (in the assay with THRA (gene 7067); with THRB (gene 7068) [1]; with THRB (gene 7068) [2]; in assay [3]; in assay [4]) was inactive.

With `C#C[C@]1(O)CC[C@H]2[C@@H]3CCC4=Cc5oncc5C[C@]4(C)[C@H]3CC[C@@]21C`, the half-maximal activity concentration (AC50) in the assay with PGR (gene 5241) [5] is 0.0919 µM (active). For the same compound, the compound was classed as inactive (in assay [6]; in assay [7]; with PGR (gene 5241) [8]; in assay [9]; in assay [10]).

In the case of `CC(=O)OCCC(C)CC(C)(C)C` (stereo unspecified), the outcome (in [11]; with THRA (gene 7067); in the assay with THRB (gene 7068) [1]; with THRB (gene 7068) [2]; in assay [3]) was inactive.

With `C[C@H]1C[C@H]2[C@@H]3CCC4=CC(=O)C=C[C@]4(C)[C@@]3(F)[C@@H](O)C[C@]2(C)[C@@]1(O)C(=O)COP(=O)(O)O`, the result (with PGR (gene 5241) [5]; in assay [6]; in assay [7]; in [9]; in assay [10]) was inactive.

Consider `CC(=O)[C@H]1CC[C@H]2[C@@H]3CC=C4C[C@@H](O)CC[C@]4(C)[C@H]3CC[C@]12C`, for which the result (in the assay with PGR (gene 5241) [5]; in assay [6]; in assay [7]; in the assay with PGR (gene 5241) [8]; in assay [10]) was inactive.

With `Cc1ccc(C(C)C)cc1O`, the outcome in [12], in assay [13] and in [14] was inactive. In addition, the concentration at half-maximal activity (AC50) in assay [15] is 41.4 µM (active).

For `COC(=O)C1=C(C)NC(C)=C(C(=O)OCCN(C)Cc2ccccc2)C1c1cccc([N+](=O)[O-])c1` (stereo unspecified), the AC50 is 25 µM (active) with PGR (gene 5241) [5], 79.9 µM (active) in [6], 72.7 µM (active) in assay [7] and 21.8 µM (active) in the assay with PGR (gene 5241) [8]. The compound was classed as inactive in [9] and in assay [10].

As to `C[C@H]1C[C@@H]2[C@H]([C@@H](O)C[C@@]3(C)[C@H]2CC[C@]3(O)C(=O)CO)[C@@]2(C)C=CC(=O)C=C12`, the AC50 with PGR (gene 5241) [16] was 58.7 µM (active); with PGR (gene 5241) [17] it was 0.334 µM (active). Also, the outcome (with PGR (gene 5241) [5]; in assay [6]; in [7]) was inactive.

The AC50 is the concentration at which the activity in the assay is half-maximal.
